# Reference: PubChem BioAssay AID588436 (Broad Institute, 2011)
# Among all 350,000 compounds or so, about 550 (0.16%) were called active. No stated cut-off is given here; in the data, active means activation mostly above about 9.7% (no sharp cut-off); inconclusive means no clear call, values can overlap the other calls; inactive means mostly below about 3.7%. Shown is part of a subset that was picked to be rich in actives.
# Experiment: induces V. cholerae light production without autoinducers, primary screen, BH1578 luxS cqsA deficient, single point (AID 588436)
# Details: V. cholerae BH1578 lux reporter, luminescence, 6 h, at 18.7 µM; stronger effect = higher value
row,SMILES,activation
1,CC(=O)Nc1cccc(-c2cc3nc(NCc4cccnc4)n(C)c(=O)c3s2)c1,inactive
2,CCNC(=S)Nc1ccc(OC(F)(F)F)cc1,20.7% (active)
3,Cc1c(C#N)c2ncn(CC#N)c(=O)c2n1-c1ccccc1,25% (active)
4,Cc1oc2cc3oc(=O)ccc3cc2c1C,-0.488% (inactive)
5,Cc1c(Br)c([N+](=O)[O-])nn1CC(=O)Nc1sc2c(c1C(=O)OC(C)C)CCC(C)C2 (stereo unspecified),-0.23% (inactive)
6,CCCC(=O)Nc1ccc2c(c1)nc1n2CCSC1,-5% (inactive)
7,CCCCNC(=O)C1CCCN(S(=O)(=O)c2ccc(S(=O)(=O)NCC(C)C)cc2)C1 (stereo unspecified),-0.448% (inactive)
8,CCOC(=O)c1c(-c2cccc(N)c2)cn2ccccc12,-1.18% (inactive)
9,CCN(CC(=O)NCc1ccc(Cl)cc1)C(=O)c1c(C)noc1C,inactive
10,CCN(C[C@H]1N[C@@](CC)(C(=O)OC)[C@H]2C(=O)N(Cc3ccccc3)C(=O)[C@@H]12)S(=O)(=O)c1ccc(C(F)(F)F)cc1,inactive
11,Cc1cccc(C(=O)OCC(=O)NCC(C)C)c1O,302% (active)
12,Cc1ncoc1C(=O)NCCC(c1ccccc1)c1ccccc1,inactive
13,COc1ccc(N2C(=O)NC(NS(=O)(=O)c3ccc(Cl)cc3)(C(F)(F)F)C2=O)cc1 (stereo unspecified),0.575% (inactive)
14,CCOc1ccc(S(=O)(=O)N/N=C(\C)c2ccc(Cl)c(Cl)c2Cl)cc1,inactive
15,Cc1nonc1C1CCCN1Cc1nc(-c2ccc(F)cc2F)oc1C (stereo unspecified),2.27% (inactive)
16,CCC(=O)NC(NCC1CCCO1)C(Cl)(Cl)Cl (stereo unspecified),16.7% (active)
17,O=C(Nc1ccccc1C(=O)N1CCOCC1)c1ccc(Cl)cc1,-0.216% (inactive)
18,COc1ccc2[nH]c(=O)c(CN(Cc3cccnc3)S(=O)(=O)c3ccccc3F)cc2c1,0.282% (inactive)
19,O=C(NC1CCN(C(=S)NCc2ccco2)CC1)c1ccc(F)cc1,inactive
20,CC(C)CNC(=O)COC(=O)/C=C/c1ccco1,180% (active)
21,C=CCn1cc(-c2cccc(C(F)(F)F)c2)cc(C#N)c1=O,-4.13% (inactive)
22,CCn1nnc2cc(C(=O)Nc3ccc(C(=O)OC(C)C)cc3)ccc21,inactive

row,SMILES,activation
1,Cc1cccc(C(=O)OCC(=O)NC(C)C2CC3CCC2C3)c1O (stereo unspecified),inactive
2,CCCCC(=O)Nc1ccccc1N1CCN(c2ccc(F)cc2)CC1,inactive
3,CCc1cccc2c(=O)c(C(=O)NCCCOC)c[nH]c12,inactive
4,COc1ccc(Cl)cc1NC(=O)COc1ccc2c(c1)OCO2,-2.78% (inactive)
5,CS(=O)(=O)N1CCC(C(=O)N2CCN(c3ccccc3)CC2)CC1,inactive
6,O=C(c1ccc(F)cc1)N1CCC(C(=O)N2CCN(S(=O)(=O)c3ccccc3Br)CC2)CC1,inactive
7,Cc1cc(NC(=O)CN2CCC(O)(c3cccc(F)c3)CC2)no1,-11.8% (inactive)
8,Cc1cccc(C)c1NC(=O)COC(=O)c1ccccc1O,-0.155% (inactive)
9,Cc1cccc(N2CCN(C(C)C(=O)N3CCc4ccccc43)CC2)c1C (stereo unspecified),-0.336% (inactive)
10,CCN(CC(=O)NCc1ccc(Cl)cc1)C(=O)CSc1ccccc1,39.3% (active)
11,Cc1ccc(SCC(=O)Nc2nncs2)cc1,inactive
12,CCCCn1nnnc1NCc1cc(OC)c(OC)c(OC)c1,inactive
13,Cn1c(C(=O)O)ccc1S(=O)(=O)N(Cc1ccccc1)Cc1ccccc1,inactive
14,CC(C)CN(C(=O)Cn1c(=O)cnc2ccccc21)C1CCS(=O)(=O)C1 (stereo unspecified),-2.94% (inactive)
15,CC(C)n1ncc2c(C(=O)N3CCN(Cc4cccs4)CC3)cc(C3CC3)nc21,-0.459% (inactive)
16,Cc1cc(-n2cnc(-c3cn(C)nc3C)n2)no1,inactive
17,COc1ccc(CNC(=O)C(c2ccc(O)cc2)N(Cc2ccco2)C(=O)c2snc(C(N)=O)c2N)cc1 (stereo unspecified),0.29% (inactive)
18,O=C(NCc1ccc(Cl)cc1)C(=O)NCC1CCCN1S(=O)(=O)c1cccs1 (stereo unspecified),inactive
19,CNc1cncc(-c2cccc(C(=O)N3CCOCC3)c2)n1,3.33% (inactive)
20,CCCC(=O)n1nc(NCc2ccc(OC)cc2)nc1NCc1ccc(OC)cc1,inactive
21,OCCN1CCN(CCO)C1=S,-0.805% (inactive)
22,CCOc1ccc(Oc2nc(C)cc(OC)n2)nn1,-0.469% (inactive)

row,SMILES,activation
1,O=C(C1CC(=O)N(c2ccc(F)cc2)C1)N1CCN(c2ccccc2)CC1 (stereo unspecified),-0.28% (inactive)
2,CC1CN(C(=O)CN2C(=O)NC(C)(c3ccccc3)C2=O)CC(C)O1 (stereo unspecified),inactive
3,CS(=O)(=O)c1sc(C(=O)NC(=S)Nc2ccc(OC(F)(F)F)cc2)c2c1C=CCC2,0.546% (inactive)
4,COc1ccc(-c2coc3c(C(=O)NC(C)C)cccc23)c(C)c1,-0.54% (inactive)
5,CN(C)/C=C/c1c(C#N)c(=O)ncn1Cc1ccccc1,inactive
6,CC(=O)Cn1cnc2c(cnn2-c2ccccc2)c1=O,inactive
7,COc1ccc(N2CCN(C(=O)c3cn(C)c4ccc(S(=O)(=O)N5CCOCC5)cc4c3=O)CC2)cc1,1.02% (inactive)
8,COc1cccc(NS(=O)(=O)c2ccc3[nH]cc(C(=O)NCCCOC(C)C)c(=O)c3c2)c1,inactive
9,COc1ccccc1C(=O)NC(=O)COC(=O)C1CC1,0.621% (inactive)
10,CCCn1nnnc1NCc1ccc(OC)cc1,495% (active)
11,COc1cccc(NC(=O)COC(=O)/C=C/c2ccco2)c1,inactive
12,CC(C)CNC(=O)COC(=O)/C=C/c1ccccc1[N+](=O)[O-],13.6% (inactive)
13,CC1(C)C=C2[C@H]3CC[C@@H]4[C@@]5(C)CCC(=O)C(C)(C)[C@@H]5CC[C@@]4(C)[C@]3(C)CC[C@@]2(C(=O)O)CC1,inactive
14,COc1ccc2c(c1)c(C(=O)N/N=C/c1cccs1)c(C)n2C,-0.575% (inactive)
15,NC(=O)c1nsc(C(=O)N(CC(=O)NCc2ccc(F)cc2)Cc2ccco2)c1N,25% (active)
16,O=C(Nc1ccc2c(c1)CCC2)c1cccc(S(=O)(=O)Nc2ccccc2Cl)c1,0.69% (inactive)
17,COc1ccc2ccccc2c1CNc1nnnn1C,inactive
18,Cc1nn(C)c(C)c1S(=O)(=O)N1CCC(CO)(Cc2ccc(Cl)cc2)CC1,-0.416% (inactive)
19,CC(NC(=O)COC(=O)C1CCN(S(=O)(=O)c2ccccc2C(F)(F)F)CC1)c1ccccc1 (stereo unspecified),-0.574% (inactive)
20,CC(C)CC(=O)N1CCN(Cc2ccccc2Br)CC1,144% (active)
21,O=[N+]([O-])c1ccc2nc(-c3ccccn3)[nH]c2c1,inactive
22,CCCc1ccc(C(=O)[C@@H]2[C@@H](C(C)=O)N3c4ccc(F)cc4C=C[C@@H]3[C@@]23C(=O)Nc2ccccc23)cc1,-0.383% (inactive)
